# PubChem BioAssay (NCI)
# The panel holds about 83,000 compounds, 20% with a hit somewhere; the sample as a whole holds those more often.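 Assay: single dose, 48 h. Readout: percent growth (0 = no net growth; negative = cell death). Active: <10.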 Unmarked numbers belong to inactive results. Calls of active or inactive are those of the source.
# Experiments:
# Experiment in all cases: NCI-60 one-dose screen, 48 h (100 = growth as untreated, 0 = no growth, -100 = all killed)
# Settings in all cases: 10 µM
# SK-MEL-2 melanoma = tested on: SK-MEL-2 melanoma
# EKVX NSCLC = tested on: EKVX NSCLC
# SN12C renal = tested on: SN12C renal
# UO-31 renal = tested on: UO-31 renal
# TK-10 renal = tested on: TK-10 renal
# ACHN renal = tested on: ACHN renal
# CAKI-1 renal = tested on: CAKI-1 renal
# A498 renal = tested on: A498 renal
# CCRF-CEM leukemia = tested on: CCRF-CEM leukemia
# MOLT-4 leukemia = tested on: MOLT-4 leukemia
SMILES,growth (SK-MEL-2 melanoma),growth (EKVX NSCLC),growth (SN12C renal),growth (UO-31 renal),growth (TK-10 renal),growth (ACHN renal),growth (CAKI-1 renal),growth (A498 renal),growth (CCRF-CEM leukemia),growth (MOLT-4 leukemia)
Cc1ccc2nc(-c3ccc(-c4nnc(SCC(=O)Nc5ccc(Br)cc5)o4)cc3)[nH]c2c1,83.8%,85.1%,51%,51.5%,74.7%,67.8%,76.5%,83.4%,38.2%,15.9%
CCOC(=O)CNC(=O)CN(Cc1ccccc1)C(=O)[C@@]1(C)CCC[C@]2(C)[C@H]3CC4C(C(C)C)=C[C@]3(CC[C@H]21)[C@@H]1C(=O)CCC(=O)[C@H]41,47.4%,66.2%,50%,47.9%,98.1%,52.9%,81.3%,120%,16.4%,15.8%
Cc1ccc(F)cc1N/C=c1\s/c(=C(\C#N)C(=O)Nc2ccccc2)n(-c2ccccc2)c1=O,94.7%,86.7%,46.9%,45.5%,84.4%,-20.1% (active),19.8%,-16.7% (active),84.7%,90.3%
COc1ccccc1C(=O)NNC(=O)CSc1nc2c(c(=O)[nH]1)CCCC2,112%,91.5%,102%,61.9%,132%,98.8%,84.5%,153%,96.8%,105%
CC(=O)c1ccc(Nc2nc(SCCC(C)C)nc(-c3ccc(F)cc3)c2C#N)cc1,117%,52.7%,22.7%,24.7%,6.32% (active),-42.9% (active),16.2%,15.6%,86.9%,76.9%
O=C(CSc1nnc(-c2c[nH]c3ccccc23)n1-c1ccccc1)Nc1ccc(C(=O)/C=C/c2ccc(Cl)cc2)cc1,87.6%,59%,83%,45.8%,91.8%,68.4%,68.2%,90.7%,83.7%,58.8%
CCOC(=O)c1sc(N/N=C(\C)c2ccc3c(c2)Nc2ccccc2S3)nc1C,10.7%,26.1%,51.3%,29.4%,36.8%,16.9%,32.2%,30.6%,32.4%,14.8%
Brc1ccc(/C=N/Nc2ncnc3sc4c(c23)CCN(Cc2ccccc2)C4)cc1,112%,94.2%,64.4%,73.9%,125%,56.5%,70%,117%,22.5%,46.2%
Cc1ccc(NCC(=O)Nn2c(COc3ccccc3)nc3ccccc3c2=O)cc1,87.2%,84.6%,40.4%,80.8%,86.9%,72.8%,44.3%,91.9%,101%,106%
O=C1NC(=NC23CC4CC(CC(C4)C2)C3)N/C1=C\c1ccc2ncsc2c1,-23.3% (active),-0.13% (active),8.93% (active),2.14% (active),17.8%,3.03% (active),5.17% (active),-11.3% (active),9.69% (active),-5.73% (active)
Cc1ccc2nc(COc3ccc(C(=O)NNC(=S)NC(=O)c4ccccc4)cc3)[nH]c2c1,68.9%,51.6%,58.1%,18.6%,67.8%,23.6%,26.8%,97.3%,51.5%,52.6%
COc1cc(/C=C/C(=O)c2cc(OC)c(OC)c(OC)c2)ccc1Oc1nc(Nc2ccc(F)cc2)nc(N(C)C)n1,-49.4% (active),20.6%,-89.3% (active),-100% (active),28.6%,-82.3% (active),11.5%,-1.01% (active),3.77% (active),4.87% (active)
CN1C(=O)N(C)C2SC(N/N=C/c3ccccc3F)=NC21 (stereo not given),56.4%,86.4%,71.3%,60.6%,83.6%,85.5%,67.4%,82.4%,67.3%,44.5%
O=C(CSc1nnc(-c2c[nH]c3ccccc23)n1-c1ccccc1)Nc1ccc(C(=O)/C=C/c2cccc([N+](=O)[O-])c2)cc1,101%,83.9%,104%,42.9%,115%,74.3%,83.7%,95.7%,96.1%,78%
O=C(Nc1ccc(F)c(Cl)c1)c1cc(-c2ccc(F)cc2F)ccc1O,-69.2% (active),-5.82% (active),-17.3% (active),-5.93% (active),19.1%,-13.4% (active),-18.2% (active),-21% (active),0.694% (active),-21.1% (active)
COc1cc2c(cc1OC)/C(=C\c1sc(Nc3ccc(O)cc3)nc1O)C(C(=O)O)=N2,-9.38% (active),59.9%,35.4%,39.7%,77.4%,37.8%,26.9%,103%,19.3%,25.9%
COc1ccc(C(=O)CSc2nnc(-c3c[nH]c4ccccc34)n2-c2ccccc2)cc1,72%,29.3%,44.4%,32.6%,63.9%,22.8%,61.5%,111%,82.5%,82.1%
O=C(Nc1ccc(Cl)c(C(F)(F)F)c1)c1cncc(C#Cc2cnc3ccc(N4CCOCC4)nn23)c1,-33.8% (active),19.2%,6.18% (active),-33.6% (active),23.8%,-35% (active),9.84% (active),-19.3% (active),37.5%,0.617% (active)
O=C1c2ccccc2C(=O)c2c1c(C(=O)c1ccc(Cl)cc1)n1c2ccc2c3ccccc3ccc21,107%,97.1%,103%,69.8%,108%,82.1%,92.5%,144%,102%,107%
O=C1NC(=NC23CC4CC(CC(C4)C2)C3)N/C1=C\c1ccc2ncccc2n1,-94.8% (active),-22% (active),1.63% (active),-15.8% (active),9.19% (active),-13% (active),-13.4% (active),-28.3% (active),-9.82% (active),-10.9% (active)
COc1nccnc1NS(=O)(=O)c1ccc(NC2=C(Cl)C(=O)c3nc(C)ccc3C2=O)cc1,113%,88.2%,99.1%,74.5%,132%,109%,88.7%,94%,97%,94.8%
CN1CCN(c2ccc(C(=O)/C=C/c3cc(C(F)(F)F)ccc3Cl)cc2)CC1,65.3%,-91.9% (active),-90.1% (active),-99.2% (active),-94.4% (active),-96.8% (active),-95.2% (active),-49.7% (active),2.2% (active),2.26% (active)
O=C(Cn1nc(-c2ccccc2)ccc1=O)NN1C(=O)c2ccccc2C1=O,104%,101%,123%,85.8%,105%,99%,95.3%,103%,102%,108%
COc1cc2oc(-c3cccc(C(=O)Nc4ccc(Cl)cc4)c3)cc(=O)c2c(OCCNC(=O)CNC(=O)OC(C)(C)C)c1OC,78.4%,64.7%,53.5%,49.7%,83.9%,61.3%,34.2%,118%,49.4%,41.1%
COc1ccc(C2N(c3ccc(Br)cc3)N=C(C(C)=O)N2[C@H]2[C@H](OC(C)=O)O[C@H](COC(C)=O)[C@@H](OC(C)=O)[C@@H]2OC(C)=O)cc1 (stereo not given in full),77.9%,59.4%,79.7%,44.5%,68.9%,61.1%,70.8%,61.3%,78.8%,54.6%
CCCn1c(=O)c2[nH]c(-c3ccc(OCc4nc5ccc(C(F)(F)F)cc5[nH]4)cc3)nc2n(CCC)c1=O,66.8%,53.2%,53.5%,52.1%,96.2%,64.7%,43.6%,51.1%,35.3%,11.5%
